Laboratory results reported in PubChem BioAssay AID493169 (National Center for Advancing Translational Sciences (NCATS), 2011).
Records with an inconclusive call do not appear. Entries that show only a call come without a potency. Active and inactive are the calls of the source. Calls follow the shape of the dose curve; as a rule, active = well fitted inhibition curve with a large enough effect; inconclusive = small, poorly fitted or top-dose-only effect; inactive = flat fitted curve, though single readings scatter.

test: CHOP2 Reporter Counterscreen Assay for Inhibitors of Ubiquitin-specific Protease USP2a; details: purified enterokinase, fluorogenic substrate, 485/531 nm; series mostly up to 38.3 µM;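 also: activated enterokinase alone at 50 pM in a cell-free format rather than USP2a or CHOP2; nearly all actives have a fitted effect of over 55% in size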
Outline: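 Cell-free counterscreen with pre-activated enterokinase alone (50 pM final) in 20mM Tris-HCl pH 8.0, 2mM CaCl2, 2mM beta-mercaptoethanol, 0.05% CHAPS; compound preincubation 30 min RT, reporter substrate 25nM final, fluorescence read after 10 min (Ex 485/Em 531).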
Potency is read from the fitted curve at half-maximal effect.

SMILES | Potency
CC(C)CC(=O)NC(=S)Nc1nc(-c2ccc(Cl)cc2)cs1 | inactive
O=C(CSc1ncccc1-c1nc2ccccc2[nH]1)Nc1ccc2c(c1)OCCO2 | inactive
Cc1cc(-c2csc(NCc3ccccc3)n2)c(C)n1C | 12.6 µM (active)
COc1cc(-c2nc(-c3ccc4c(c3)-c3ccccc3S4(=O)=O)c(-c3ccccc3)[nH]2)cc(OC)c1O | inactive
COc1cc2cc(CN(CCN3CCCC3)C(=O)Nc3ccc(F)cc3)c(=O)[nH]c2cc1OC | inactive
COCCCNCCCOc1ccc(C)cc1Br | inactive
Cc1ccc(C=Nc2ccccc2C(N)=O)cc1 | inactive
CC(=O)OCC(=O)Nc1ccc(Cl)cc1Cl | inactive
O=c1oc2c(CN3CCCCC3)c(O)ccc2c2c1CCCCC2 | inactive
CCOc1ccc(Cn2nnc(C(=O)NCc3ccccc3)c2N)cc1 | inactive
O=C(O)CCn1c(C2CCCCC2)nc2ccccc21 | inactive
O=C1NCC(CN(c2ccccc2)c2ccccc2)O1 (stereo unspecified) | inactive
CCn1cc(C(=O)N2CCOCC2)c(=O)c2cc(S(=O)(=O)N(C)C)ccc21 | inactive
Cc1ccc(C(=O)CSc2nnc(CNc3nc(-c4ccccc4)cs3)n2C)cc1 | inactive
CC1=C(C(=O)OC(C)C)C(C)C(C(=O)OC(C)C)=C(C)N1 | inactive
O=C(c1ccccc1)N1CCN(C2C3CC4CC(C3)CC2C4)CC1 (stereo unspecified) | inactive
CC1(C)CC(=O)C2=C(C1)NCN(CCCN1CCOCC1)C2 | inactive
CCCCC(CC)CN=C(N)NC(N)=NCCCCCCN=C(N)NC(N)=NCC(CC)CCCC (stereo unspecified) | 5.62 µM (active)
O=[N+]([O-])/C(C(Cl)=C(Cl)Cl)=C(\Sc1ccccc1)N1CCCCC1 | inactive
N=C1/C(=C\c2ccc(-c3cccc(Cl)c3)o2)C(=O)N=C2SC=C(c3ccccc3)N12 | inactive
CC(C)(C)NC(=O)C(c1ccco1)N(C(=O)c1ccc(CN2CCOCC2)o1)c1ccccc1 (stereo unspecified) | inactive
O=[N+]([O-])c1cc(-c2ccc(/C=N\n3cnnc3)o2)cc([N+](=O)[O-])c1 | 10 µM (active)
COc1cccc(C(=O)NCc2ccc3[nH]c(C)cc3c2)c1 | inactive
O=C(CSc1nnc(SCc2ccccc2)s1)N/N=C/c1c[nH]c2ccccc12 | inactive
COc1ccc(NC(=O)CSc2nnc(-c3ccccc3Cl)n2Cc2ccco2)c(OC)c1 | inactive
O=C1OC[C@@H]2CCCN2C(=O)[C@@H](CC(=O)N(CCO)Cc2ccccc2)C/C=C\C[C@@H]1Cc1ccc(F)cc1 | inactive
